Data as given in the supplement of paper PMC7411054.
Counter-ions that a name gives are not always drawn.

Assays:
Experiment in all cases: phenotypically active (imaging signature differs from DMSO and reproducible) at any of 0.3-9 uM (binary (1 = active, 0 = inactive)); higher = active
Conditions in all cases: treatment time: 24 h
A549-ACTB-RAB5A = test system: A549-ACTB-RAB5A
Method in brief: (§1)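 After 24 h at 0.3, 1, 3 or 9 µM, with four wells per treatment, fifteen gene-edited A549, HepG2 and WPMY1 reporter lines carrying BFP, GFP and RFP/FusionRed were imaged live. Each well's live-cell features were expressed relative to solvent control wells. Deviation required ≥3 of 4 wells past the 95th percentile of control Euclidean distances, and reproducibility a median replicate Pearson correlation over the 95th percentile of non-replicates. Phenotypic activity rested on both.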

A549-CANX-COX4 = test system: A549-CANX-COX4
Method in brief: as §1

A549-GM130-SQSTM1 = test system: A549-GM130-SQSTM1
Method in brief: as §1

A549-TP53BP1-CLTA = test system: A549-TP53BP1-CLTA
Method in brief: as §1

A549-TUBA1B-RELA = test system: A549-TUBA1B-RELA
Method in brief: as §1

HepG2-ACTB-RAB5A = test system: HepG2-ACTB-RAB5A
Method in brief: as §1

HepG2-CANX-COX4 = test system: HepG2-CANX-COX4
Method in brief: as §1

HepG2-GM130-SQSTM1 = test system: HepG2-GM130-SQSTM1
Method in brief: as §1

HepG2-TP53BP1-CLTA = test system: HepG2-TP53BP1-CLTA
Method in brief: as §1

HepG2-TUBA1B-RELA = test system: HepG2-TUBA1B-RELA
Method in brief: as §1

WPMY1-ACTB-RAB5A = test system: WPMY1-ACTB-RAB5A
Method in brief: as §1

WPMY1-CANX-COX4 = test system: WPMY1-CANX-COX4
Method in brief: as §1

WPMY1-GM130-SQSTM1 = test system: WPMY1-GM130-SQSTM1
Method in brief: as §1

WPMY1-TP53BP1-CLTA = test system: WPMY1-TP53BP1-CLTA
Method in brief: as §1

WPMY1-TUBA1B-RELA = test system: WPMY1-TUBA1B-RELA
Method in brief: as §1

Measured: phenotypically active

O=c1cccc2n1C[C@H]1CNC[C@H]2C1 [Cytisine nitrate hydrate]
inactive: A549-ACTB-RAB5A 0 | A549-CANX-COX4 0 | A549-GM130-SQSTM1 0 | A549-TP53BP1-CLTA 0 | A549-TUBA1B-RELA 0 | HepG2-ACTB-RAB5A 0 | HepG2-CANX-COX4 0 | HepG2-GM130-SQSTM1 0 | HepG2-TP53BP1-CLTA 0 | HepG2-TUBA1B-RELA 0 | WPMY1-ACTB-RAB5A 0 | WPMY1-CANX-COX4 0 | WPMY1-GM130-SQSTM1 0 | WPMY1-TP53BP1-CLTA 0 | WPMY1-TUBA1B-RELA 0

CCCCCOc1ccc(C(=O)c2cccc3ccccc23)c2ccccc12
inactive: A549-ACTB-RAB5A 0 | A549-CANX-COX4 0 | A549-GM130-SQSTM1 0 | A549-TP53BP1-CLTA 0 | A549-TUBA1B-RELA 0 | HepG2-ACTB-RAB5A 0 | HepG2-CANX-COX4 0 | HepG2-GM130-SQSTM1 0 | HepG2-TP53BP1-CLTA 0 | HepG2-TUBA1B-RELA 0 | WPMY1-ACTB-RAB5A 0 | WPMY1-CANX-COX4 0 | WPMY1-GM130-SQSTM1 0 | WPMY1-TP53BP1-CLTA 0 | WPMY1-TUBA1B-RELA 0

CCN(C(C)=O)c1cccc(-c2ccnc3c(C#N)cnn23)c1 [zaleplon]
inactive: A549-ACTB-RAB5A 0 | A549-CANX-COX4 0 | A549-GM130-SQSTM1 0 | A549-TP53BP1-CLTA 0 | A549-TUBA1B-RELA 0 | HepG2-ACTB-RAB5A 0 | HepG2-CANX-COX4 0 | HepG2-GM130-SQSTM1 0 | HepG2-TP53BP1-CLTA 0 | HepG2-TUBA1B-RELA 0 | WPMY1-ACTB-RAB5A 0 | WPMY1-CANX-COX4 0 | WPMY1-GM130-SQSTM1 0 | WPMY1-TP53BP1-CLTA 0 | WPMY1-TUBA1B-RELA 0

COc1ccc(C(=O)Cc2c(CCN(C)C)cc3c(c2OC)OCO3)c(C(=O)O)c1OC [Narcétine]
inactive: A549-ACTB-RAB5A 0 | A549-CANX-COX4 0 | A549-GM130-SQSTM1 0 | A549-TP53BP1-CLTA 0 | A549-TUBA1B-RELA 0 | HepG2-ACTB-RAB5A 0 | HepG2-CANX-COX4 0 | HepG2-GM130-SQSTM1 0 | HepG2-TP53BP1-CLTA 0 | HepG2-TUBA1B-RELA 0 | WPMY1-ACTB-RAB5A 0 | WPMY1-CANX-COX4 0 | WPMY1-GM130-SQSTM1 0 | WPMY1-TP53BP1-CLTA 0 | WPMY1-TUBA1B-RELA 0

O=c1ccc2ccc3occc3c2o1 [Angelicin]
inactive: A549-ACTB-RAB5A 0 | A549-CANX-COX4 0 | A549-GM130-SQSTM1 0 | A549-TP53BP1-CLTA 0 | A549-TUBA1B-RELA 0 | HepG2-ACTB-RAB5A 0 | HepG2-CANX-COX4 0 | HepG2-GM130-SQSTM1 0 | HepG2-TP53BP1-CLTA 0 | HepG2-TUBA1B-RELA 0 | WPMY1-ACTB-RAB5A 0 | WPMY1-CANX-COX4 0 | WPMY1-GM130-SQSTM1 0 | WPMY1-TP53BP1-CLTA 0 | WPMY1-TUBA1B-RELA 0

NC(=O)CS(=O)C(c1ccccc1)c1ccccc1 (stereo not given) [modafinil]
inactive: A549-ACTB-RAB5A 0 | A549-CANX-COX4 0 | A549-GM130-SQSTM1 0 | A549-TP53BP1-CLTA 0 | A549-TUBA1B-RELA 0 | HepG2-ACTB-RAB5A 0 | HepG2-CANX-COX4 0 | HepG2-GM130-SQSTM1 0 | HepG2-TP53BP1-CLTA 0 | HepG2-TUBA1B-RELA 0 | WPMY1-ACTB-RAB5A 0 | WPMY1-CANX-COX4 0 | WPMY1-GM130-SQSTM1 0 | WPMY1-TP53BP1-CLTA 0 | WPMY1-TUBA1B-RELA 0

CC1=C(O)C(=O)[C@@H]2O[C@@H]2C1=O [(-)-Terreic acid]
inactive: A549-ACTB-RAB5A 0 | A549-CANX-COX4 0 | A549-GM130-SQSTM1 0 | A549-TP53BP1-CLTA 0 | A549-TUBA1B-RELA 0 | HepG2-ACTB-RAB5A 0 | HepG2-CANX-COX4 0 | HepG2-GM130-SQSTM1 0 | HepG2-TP53BP1-CLTA 0 | HepG2-TUBA1B-RELA 0 | WPMY1-ACTB-RAB5A 0 | WPMY1-CANX-COX4 0 | WPMY1-GM130-SQSTM1 0 | WPMY1-TP53BP1-CLTA 0 | WPMY1-TUBA1B-RELA 0

N[C@@H]1C[C@H]1c1ccccc1 [Tranylcypromine hydrochloride]
inactive: A549-ACTB-RAB5A 0 | A549-CANX-COX4 0 | A549-GM130-SQSTM1 0 | A549-TP53BP1-CLTA 0 | A549-TUBA1B-RELA 0 | HepG2-ACTB-RAB5A 0 | HepG2-CANX-COX4 0 | HepG2-GM130-SQSTM1 0 | HepG2-TP53BP1-CLTA 0 | HepG2-TUBA1B-RELA 0 | WPMY1-ACTB-RAB5A 0 | WPMY1-CANX-COX4 0 | WPMY1-GM130-SQSTM1 0 | WPMY1-TP53BP1-CLTA 0 | WPMY1-TUBA1B-RELA 0

CN1[C@@H]2C[C@@H](OC(=O)[C@H](CO)c3ccccc3)C[C@H]1[C@@H]1O[C@@H]12 [Scopolamine hydrobromide]
inactive: A549-ACTB-RAB5A 0 | A549-CANX-COX4 0 | A549-GM130-SQSTM1 0 | A549-TP53BP1-CLTA 0 | A549-TUBA1B-RELA 0 | HepG2-ACTB-RAB5A 0 | HepG2-CANX-COX4 0 | HepG2-GM130-SQSTM1 0 | HepG2-TP53BP1-CLTA 0 | HepG2-TUBA1B-RELA 0 | WPMY1-ACTB-RAB5A 0 | WPMY1-CANX-COX4 0 | WPMY1-GM130-SQSTM1 0 | WPMY1-TP53BP1-CLTA 0 | WPMY1-TUBA1B-RELA 0

O[C@H]1[C@H](O)[C@@H](O)CN2CC[C@H](O)[C@H]12 [Castanospermine]
inactive: A549-ACTB-RAB5A 0 | A549-CANX-COX4 0 | A549-GM130-SQSTM1 0 | A549-TP53BP1-CLTA 0 | A549-TUBA1B-RELA 0 | HepG2-ACTB-RAB5A 0 | HepG2-CANX-COX4 0 | HepG2-GM130-SQSTM1 0 | HepG2-TP53BP1-CLTA 0 | HepG2-TUBA1B-RELA 0 | WPMY1-ACTB-RAB5A 0 | WPMY1-CANX-COX4 0 | WPMY1-GM130-SQSTM1 0 | WPMY1-TP53BP1-CLTA 0 | WPMY1-TUBA1B-RELA 0

C/C(O)=C(/C#N)C(=O)Nc1cc(Br)ccc1Br
inactive: A549-ACTB-RAB5A 0 | A549-CANX-COX4 0 | A549-GM130-SQSTM1 0 | A549-TP53BP1-CLTA 0 | A549-TUBA1B-RELA 0 | HepG2-ACTB-RAB5A 0 | HepG2-CANX-COX4 0 | HepG2-GM130-SQSTM1 0 | HepG2-TP53BP1-CLTA 0 | HepG2-TUBA1B-RELA 0 | WPMY1-ACTB-RAB5A 0 | WPMY1-CANX-COX4 0 | WPMY1-GM130-SQSTM1 0 | WPMY1-TP53BP1-CLTA 0 | WPMY1-TUBA1B-RELA 0

COc1cc2c3cc1Oc1cc(ccc1O)C[C@@H]1c4c(cc(OC)c(O)c4Oc4cccc(c4)C[C@@H]3N(C)CC2)CC[N+]1(C)C [Tubocurarine chloride pentahydrate (+)]
inactive: A549-ACTB-RAB5A 0 | A549-CANX-COX4 0 | A549-GM130-SQSTM1 0 | A549-TP53BP1-CLTA 0 | A549-TUBA1B-RELA 0 | HepG2-ACTB-RAB5A 0 | HepG2-CANX-COX4 0 | HepG2-GM130-SQSTM1 0 | HepG2-TP53BP1-CLTA 0 | HepG2-TUBA1B-RELA 0 | WPMY1-ACTB-RAB5A 0 | WPMY1-CANX-COX4 0 | WPMY1-GM130-SQSTM1 0 | WPMY1-TP53BP1-CLTA 0 | WPMY1-TUBA1B-RELA 0
